Active and inactive are the calls of the source.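 Rule for the calls: active = IC50 below 10 µM at human M5 in a calcium flux test, acting as a negative modulator; inactive = the rest.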

In this assay the target is Muscarinic acetylcholine receptor M5 (Homo sapiens) (UniProt P08912). The assay is described as follows: inhibition of ACh-evoked M5 calcium signal – cell-based, single concentration, human M5 (AID 743025). To be noted: CHO-K1 hM5, ACh EC80 calcium flux, Fluo-4; at 10 µM; hits give low values. For orientation: Calcium assays in cells follow changes in intracellular calcium, usually with a dye or a luminescent sensor.
Chain of Muscarinic acetylcholine receptor M5 (Homo sapiens) (P08912 whole entry, looked up): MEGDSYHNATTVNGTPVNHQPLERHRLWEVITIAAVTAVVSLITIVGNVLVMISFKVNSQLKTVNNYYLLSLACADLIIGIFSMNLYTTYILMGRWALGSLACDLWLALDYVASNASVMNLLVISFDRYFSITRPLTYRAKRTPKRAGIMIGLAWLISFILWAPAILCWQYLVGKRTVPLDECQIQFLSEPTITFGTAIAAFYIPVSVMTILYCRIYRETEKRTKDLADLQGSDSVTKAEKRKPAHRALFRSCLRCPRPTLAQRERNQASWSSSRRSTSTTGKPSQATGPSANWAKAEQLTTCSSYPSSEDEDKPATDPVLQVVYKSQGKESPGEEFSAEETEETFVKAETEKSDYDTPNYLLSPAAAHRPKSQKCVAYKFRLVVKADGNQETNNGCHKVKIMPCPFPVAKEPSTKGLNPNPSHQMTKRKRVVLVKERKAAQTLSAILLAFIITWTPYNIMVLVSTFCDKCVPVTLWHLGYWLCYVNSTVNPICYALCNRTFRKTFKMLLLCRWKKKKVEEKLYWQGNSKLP
For the molecule `O=C(c1ccc(F)cc1)N1CCN2C(=O)c3ncccc3C12c1ccccc1` (configuration not stated), the activity remaining was 65.2% (inactive).
With `Cc1ccc(C(=O)N2CCN3C(=O)c4ncccc4C23c2ccccc2)cc1` (configuration not stated) the figure was 63.1% (inactive).
With `CCOc1ccc(C(=O)N2CCN3C(=O)c4ccccc4C23c2ccccc2)cc1` (configuration not stated) the figure was 61.1% (inactive); with `Cc1ccc(C23c4ccccc4C(=O)N2CCN3C(=O)c2ccc(F)c(F)c2)cc1` (configuration not stated), 0.51% (active); with `O=C(c1ccc(Cl)c(Cl)c1)N1CCN2C(=O)c3ccccc3C12c1ccccc1` (configuration not stated), 30.5% (active).
Consider `O=C1c2ccccc2C2(c3ccccc3)N1CCN2C(=O)C(Cl)(Cl)Cl` (configuration not stated), for which the activity remaining is 55.1% (active).
With `Cc1ccc(C(=O)N2CCN3C(=O)c4ccccc4C23c2ccccc2)cc1` (configuration not stated) the figure was 70.2% (inactive); with `O=C(c1ccc(F)c(F)c1)N1CCN2C(=O)c3ccccc3C12c1ccccc1` (configuration not stated), 0.88% (active); with `CS(=O)(=O)c1ccc(C23c4ccccc4C(=O)N2CCN3C(=O)c2ccc(F)c(F)c2)cc1` (configuration not stated), 77.3% (inactive).
For `O=C(c1cccc(C(F)(F)F)c1)N1CCCN2C(=O)c3ccccc3C12c1ccc(Cl)cc1` (configuration not stated) the value was 78.6% (inactive).
With `O=C(c1ccncc1)N1CCN2C(=O)c3ccccc3C12c1ccc(Cl)cc1` (configuration not stated) the figure was 72.4% (inactive).
As for `O=C(Nc1ccc(F)cc1)N1CCN2C(=O)c3ccccc3C12c1ccccc1` (configuration not stated), the activity remaining was 84.3% (inactive).
For `COc1ccc(C23c4ccccc4C(=O)N2CCN3C(=O)c2cccc(F)c2)cc1` (configuration not stated) the value was 57.4% (active); for `O=C(c1ccc(OC(F)(F)F)cc1)N1CCN2C(=O)c3ccccc3C12c1ccc(Cl)cc1` (configuration not stated), 1.2% (active); for `O=C(c1ccc(SC(F)(F)F)cc1)N1CCCN2C(=O)c3ccccc3C12c1ccc(Cl)cc1` (configuration not stated), 78.5% (inactive).
With `O=C(c1ccc2c(c1)OCO2)N1CCN2C(=O)c3ccccc3C12c1ccc(Cl)cc1` (configuration not stated) the figure was 8.65% (active).
With `Cc1ccccc1C(=O)N1CCN2C(=O)c3ccccc3C12c1ccccc1` (configuration not stated) the figure was 50.5% (active); with `Clc1ccc(C2(c3ccccc3)CCCN2)cc1` (configuration not stated), 68.9% (inactive); with `O=C(c1cccc(C(F)(F)F)c1)N1CCN2C(=O)c3ccccc3C12c1ccc(Cl)cc1` (configuration not stated), 1.89% (active).
As to `O=C(c1ccc(C(F)(F)F)cc1)N1CCN2C(=O)c3ccccc3C12c1ccccc1` (configuration not stated), the activity remaining is 1.06% (active).
For `O=C1c2ccccc2C2(c3ccc(F)cc3)NCCN12` (configuration not stated) the value was 77.6% (inactive); for `O=C(c1ccc(OC(F)(F)F)cc1)N1CCN2C(=O)c3ccccc3C12c1ccc(F)cc1` (configuration not stated), 69.4% (inactive).
Take `O=C(c1ccc(Cl)cc1)N1CCN2C(=O)c3ccccc3C12c1ccccc1` (configuration not stated): the activity remaining is 89.9% (inactive).
For `Cc1ccc(C(=O)N2CCN3C(=O)c4ccccc4C23c2ccc(F)cc2)cc1` (configuration not stated) the value was 67.9% (inactive); for `O=C(c1ccc(Oc2ccccc2)cc1)N1CCN2C(=O)c3ccccc3C12c1ccccc1` (configuration not stated), 75.1% (inactive); for `O=C(c1ccc(C(=O)C(F)(F)F)cc1)N1CCN2C(=O)c3ccccc3C12c1ccccc1` (configuration not stated), 90% (inactive).
With `O=C(c1ccccc1)N1CCN(C(=O)c2ccccc2)C1c1ccccc1` the figure was 85.3% (inactive); with `O=C(c1ccc(F)cc1F)N1CCN2C(=O)c3ccccc3C12c1ccccc1` (configuration not stated), 69% (inactive).
For `Cc1ccccc1C(=O)N(C)C(c1ccccc1)c1ccccc1` the value was 81.6% (inactive); for `O=C(c1ccc(F)c(F)c1)N1CCN2C(=O)c3ccccc3C12c1ccc(F)cc1` (configuration not stated), 64.5% (inactive).
`O=C(c1ccccc1)N1CCCC1c1ccccc1` (configuration not stated): the activity remaining was 88.8% (inactive).
Consider `O=C(c1ccccn1)N1CCN2C(=O)c3ccccc3C12c1ccc(Cl)cc1` (configuration not stated), for which the activity remaining is 88.9% (inactive).
As to `O=C(NCCNC(=O)c1ccccc1C(=O)c1ccc(F)cc1)c1ccccc1`, the activity remaining was 86.1% (inactive).
As to `CN(C(=O)c1ccccc1)C(c1ccccc1)c1ccccc1`, the activity remaining was 84.3% (inactive).
With `COc1ccc(C23c4ccccc4C(=O)N2CCN3C(=O)c2ccc(F)cc2)cc1` (configuration not stated) the figure was 62.4% (inactive); with `O=C(c1cc(F)cc(F)c1)N1CCN2C(=O)c3ccccc3C12c1ccc(F)cc1` (configuration not stated), 69.3% (inactive).
For `CC(C)Oc1ccc(C(=O)N2CCN3C(=O)c4ccccc4C23c2ccc(Cl)cc2)cc1` (configuration not stated), the activity remaining is -1.43% (active).

The record behind these values is PubChem BioAssay AID743025 (Vanderbilt Specialized Chemistry Center, 2013).
